Data on 39 molecules can be found in PubChem BioAssay.

Active and inactive are the calls of the source. How the calls were made is not given here. Where a SMILES comes first, the peptide text is derived from it. [ ]: non-standard residue; d: D form. ξ: configuration not given here. ξV = CC(C)C(N)C(=O)O

For this experiment, the system named is Botulinum neurotoxin type F light chain protease (Clostridium botulinum). The experiment in a line: Clostridium botulinum type F light chain protease inhibitors, microsphere substrate cleavage, validation (AID 588459). As to conditions: multiplex microsphere protease substrate cleavage assay, flow cytometry; at 10 µM; active compounds read high.
Turning to `CC1(C)c2ccccc2N2CC(=O)N(CC(N)=O)C21C` (centres undefined), the inhibition was 1.5% (inactive). With `NC(N)=N/N=C/c1ccc(OS(=O)(=O)c2ccccc2)cc1`, the inhibition is -5.1% (inactive).

For the molecule `COc1ccc(CNC(=O)c2c(O)c3cccc4c3n(c2=O)CCC4)cc1`, the inhibition is 4.9% (inactive). On to `CC(=O)Oc1cc2oc(=O)cc(C)c2cc1OC(C)=O`, for which the inhibition was -1.8% (inactive). For `COc1ccccc1/C=C/C(=O)c1c2c(c(C)[nH]c1=O)CCCC2` the value was -1.3% (inactive); for `CC(=O)NC(C(=O)NCC(N)=O)C(C)C` (centres undefined) (Ac-[ξV]-Gly-NH2), -3% (inactive); for `Cc1nc2sccn2c(=O)c1CCN1CCC(=C(c2ccc(F)cc2)c2ccc(F)cc2)CC1`, -6% (inactive).

Consider `O=C(c1ccc(O)cc1)c1ccc(O)cc1O`, for which the inhibition was -0.9% (inactive). On to `Cn1c(=O)oc2cc(S(=O)(=O)N3CCc4ccccc4C3)ccc21`, for which the inhibition is -0.9% (inactive). As for `CN=C1c2cc3cc(OC)ccc3n2CCN1C`, the inhibition is -1.5% (inactive). The result for `Nc1nc2c(ncn2COC(CO)CO)c(=O)[nH]1` reads -0.4% (inactive); that for `COc1ccc2c(c1)C(=O)CC(c1ccccc1F)O2` (centres undefined), 1.4% (inactive); that for `CCOC(=O)c1ccc2[nH]c(C)c(CCC(C)=O)c(=O)c2c1`, -0.7% (inactive). In the case of `Cc1ccccc1NC(=O)C1(C)Cc2ccccc2C(=O)O1` (centres undefined), the inhibition was 0.3% (inactive). For `CC(=O)c1c(N)nc2n(c1=O)CCCCC2`, the inhibition is -2.9% (inactive). `CNCCCN1c2ccccc2CCc2ccccc21`: the inhibition is -0.9% (inactive).

For `C=CCN1C(=O)c2oc3ccccc3c(=O)c2C1c1ccc(O)c(OC)c1` (centres undefined), the inhibition is -1.5% (inactive). Take `O=C(c1ccccc1F)c1cc2c(cc1[N+](=O)[O-])OCCO2`: the inhibition was 5.4% (inactive).

Take `O=C(NC(Nc1ccccn1)C(Cl)(Cl)Cl)c1ccccc1` (centres undefined): the inhibition was -7.2% (inactive).

For the molecule `O=C(O)c1ccccc1C(=O)OCCCCOC(=O)c1ccccc1C(=O)O`, the inhibition is 5.9% (inactive). As for `CCOc1ccc2oc(-c3ccccc3)c(C(=O)O)c2c1`, the inhibition is -1.1% (inactive). As to `O[C@H]1COC2C1OC[C@@H]2O` (some centres undefined), the inhibition was -2.3% (inactive). The result for `CN1CCN(C2=Nc3cc(Cl)ccc3Nc3ccccc32)CC1` reads -0.2% (inactive); that for `Cn1c2c(c(=O)[nH]c1=O)C(c1ccc(O)cc1)C1=C(N2)c2ccccc2C1=O` (centres undefined), -0.8% (inactive). As to `CC(=O)OCC(=O)[C@@]1(O)CC[C@H]2[C@@H]3CCC4=CC(=O)C=C[C@]4(C)[C@H]3[C@@H](O)C[C@@]21C`, the inhibition is -5.9% (inactive). For the molecule `Cn1c(SCC(=O)c2ccccc2)nnc1-c1ccncc1`, the inhibition was 1.7% (inactive). Regarding `COc1cc(/C=C/C(=O)N2CCCC2)cc(OC)c1OC`, the inhibition was -1.5% (inactive). For the molecule `COc1ccc(-n2cc(CNCc3cccnc3)c(-c3cccc(F)c3)n2)cc1`, the inhibition was -3.6% (inactive). Take `COc1ccc(C2c3c(n[nH]c3C)CC(C)(O)C2C(C)=O)cc1OC` (centres undefined): the inhibition was 4% (inactive). Regarding `COc1ccc(C(=O)Nc2ncc3c(n2)CC(C)CC3=O)cc1` (centres undefined), the inhibition was -1.5% (inactive). `O=C(NCCN1CCOCC1)c1ccc(Cl)cc1`: the inhibition was 2.4% (inactive). Turning to `Nc1ccn([C@@H]2O[C@H](CO)[C@@H](O)[C@@H]2O)c(=O)n1`, the inhibition is -1.4% (inactive). The result for `COc1cc2c(cc1OC)C(C)=NC1(CCCCC1)C2` reads 9.8% (inactive); that for `CC(=O)Oc1ccc(C(=O)O)cc1OC(C)=O`, -0.7% (inactive). For `CC1(C(=O)O)CCC(C(=O)NC2CCCCCC2)C1(C)C` (centres undefined), the inhibition is -6.8% (inactive). The result for `Cc1ccccc1C(=O)NCC(=O)O` reads 1.1% (inactive); that for `C#CCN(C)Cc1ccccc1`, 2.5% (inactive); that for `O=C1C2CC=C(Cl)CC2C(=O)N1CCc1c[nH]c2ccccc12` (centres undefined), 0.7% (inactive).

`COc1cc2cc(C(=O)O)[nH]c2c(OC)c1OC`: the inhibition is 0.5% (inactive).
